Measured values reported in article PMC5540273 (PLoS ONE, 2017).

Each molecule was assayed on MAP4K3. Settings: concentration: 1 μM, replicates: in singlicate; n = 1.
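Note: KINOMEscan kinase panel screen.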

Going from `Cc1ccc(C(=O)NCC(N)=O)cc1-n1c(C)cc(OCc2ccc(F)cc2F)c(Br)c1=O` to `COCCNC(=O)c1ccc(-c2cc(C(=O)NC3CC3)cc(F)c2C)cc1` [GW868318], the “%Inh” value rises from 12% to 14%.

First: CCn1cnc2c(N)ncnc21 [GW345098]
Second: CNc1ncnc2[nH]ncc12 [SKF-18355]
The “%Inh” value of the first is higher: 1% for the first, 0% for the second.

`O=C(NCCNc1ccnc(Nc2ccc(F)cc2)n1)c1cc2ccccc2s1` [GSK1379874] and `O=C(NCCNc1ccnc(Nc2ccc(F)cc2)n1)Nc1ccccc1F` [GSK1379880] are the same in “%Inh” value: 0% for the first, 0% for the second.

`Cc1cccc(-c2nc(-c3ccc(S(C)(=O)=O)cc3)sc2-c2ccncc2)c1` and `Cl.Oc1cccc(Nc2ccnc3cc(-c4ccncc4)ccc23)c1` [GW494601] are the same in “%Inh” value: 0% for the first, 0% for the second.

`O=C(NOCC1CC1)c1ccc(F)c(F)c1Nc1ccc(I)cc1Cl` and `CC(C)(CN)c1nc(-c2ccc(Cl)c(O)c2)c(-c2ccncc2)[nH]1.O=C(O)C(F)(F)F` [SB-477794] are the same in “%Inh” value: 0% for the first, 0% for the second.

`N#Cc1ccc(-c2cc(-c3c[nH]nc3-c3ccccn3)ccn2)cc1` [GW693028] and `c1ccc(-c2cc(-c3c[nH]nc3-c3ccccn3)ccn2)cc1` [GW576604] are the same in “%Inh” value: 0% for the first, 0% for the second.

First: Cc1c2ccc(N(C)c3ccnc(Nc4cccc(S(N)(=O)=O)c4)n3)cc2nn1Cc1ccccc1.Cl.Cl [GW787226]
Second: NS(=O)(=O)CCc1cccc(Nc2nccc(-c3c(-c4cccc(NC(=O)c5c(F)cccc5F)c4)nn4ccccc34)n2)c1 [GSK336735]
The “%Inh” value of the first is higher: 70% for the first, 65% for the second.

Compared with `CN1c2ccc(CNc3ccc(F)cc3)cc2-c2c(cnn2C)S1(=O)=O`, `CC(C)Oc1ccc2c(-c3ccnc(Nc4ccc(N5CCN(C)CC5)cc4)n3)cnn2n1` [GW696155] is higher in “%Inh” value: 8% for the first, 52% for the second.

`CC(=O)Nc1ccc(COc2ccc(Nc3ccnc4cc(-c5ccccn5)ccc34)cc2)cc1.Cl` [GW440148] and `COc1ccc(COc2cc(-n3cnc4ccccc43)sc2C(N)=O)cc1` [GSK1024304] are the same in “%Inh” value: 0% for the first, 0% for the second.

Going from `Cl.Nc1ncnc2occ(-c3ccc(NC(=O)Nc4cc(C(F)(F)F)ccc4F)cc3)c12` [SB-707548] to `Fc1ccc(-c2nn3c(OCC(F)(F)F)cccc3c2-c2ccncc2)cc1` [GW514784], the “%Inh” value falls from 77% to 0%.

`N#Cc1c(N2CCOCC2)sc(-c2ccn[nH]2)c1-c1ccc(Cl)cc1` and `O=c1cc(N2CCOCC2)nc2n(Cc3cccc(Cl)c3Cl)c(C3CC3)nn12` [GSK2358994] are the same in “%Inh” value: 0% for the first, 0% for the second.

Going from `COc1cc2ncn(-c3cc(OCc4sccc4Cl)c(C(N)=O)s3)c2cc1OC` [GSK448459] to `C[C@@H](Oc1cc(-n2cnc3ccc(NC(=O)NC(C)(C)C)cc32)sc1C(N)=O)c1ccccc1Cl` [GSK346294], the “%Inh” value falls from 50% to 0%.

Compared with `O=C1Cc2cc(Nc3nc(NCc4cccc(S(=O)(=O)C(F)(F)F)c4)ncc3C(F)(F)F)ccc2N1`, `COc1ccc(S(=O)(=O)NC2CCN(c3cc(C)nc(Nc4cccc(C#N)c4)n3)CC2)cc1.O=C(O)C(F)(F)F` [GSK1653539] is lower in “%Inh” value: 13% for the first, 0% for the second.

Going from `NCC(NC(=O)c1cc(-c2cn[nH]c2)c(-c2ccnc3[nH]ccc23)s1)c1ccccc1.O=C(O)C(F)(F)F.O=C(O)C(F)(F)F` (stereo not shown) [GSK1325775] to `CCc1ccnc(/C=C/c2n[nH]c3cc(Sc4ccccc4C(=O)NC)ccc23)c1`, the “%Inh” value falls from 6% to 0%.

First: O=c1cc(N2CCOCC2)nc2n(Cc3cccc4ccccc34)ccn12 [GSK2333389]
Second: Cc1ccc(NC(=O)c2ccnc(N3CCN(C)CC3)c2)cc1-c1ccc(C(=O)NCC2CC2)cc1 [GW775604]
The “%Inh” value of the first is lower: 6% for the first, 9% for the second.

`Nc1nc(-c2ccc3c(N)n[nH]c3c2)cc(N2CCCC2)n1` [GSK2227430] and `Nc1nccc(-c2c(-c3ccc(F)cc3)ncn2C2CCN(CC(F)(F)F)CC2)n1` [SB-236560] are the same in “%Inh” value: 0% for the first, 0% for the second.

First: COc1ccc(CNC(=O)NC2CCN(c3ccnc(Nc4ccc(OC)cc4)n3)C2)cc1 (stereo not shown) [GSK1379727]
Second: CN(C1=C(c2ccccc2)C(=O)NC1=O)c1ccccc1 [SB-334860]
The “%Inh” value of the first is lower: 0% for the first, 8% for the second.

These molecules were tested on MAP4K4. Settings: concentration: 1 μM, replicates: in singlicate; n = 1.

Going from `Cc1ccc(C(=O)NCC(N)=O)cc1-n1c(C)cc(OCc2ccc(F)cc2F)c(Br)c1=O` to `COCCNC(=O)c1ccc(-c2cc(C(=O)NC3CC3)cc(F)c2C)cc1` [GW868318], the “%Inh” value falls from 4% to 3%.

`CCn1cnc2c(N)ncnc21` [GW345098] and `CNc1ncnc2[nH]ncc12` [SKF-18355] are the same in “%Inh” value: 0% for the first, 0% for the second.

`O=C(NCCNc1ccnc(Nc2ccc(F)cc2)n1)c1cc2ccccc2s1` [GSK1379874] and `O=C(NCCNc1ccnc(Nc2ccc(F)cc2)n1)Nc1ccccc1F` [GSK1379880] are the same in “%Inh” value: 0% for the first, 0% for the second.

First: Cc1cccc(-c2nc(-c3ccc(S(C)(=O)=O)cc3)sc2-c2ccncc2)c1
Second: Cl.Oc1cccc(Nc2ccnc3cc(-c4ccncc4)ccc23)c1 [GW494601]
The “%Inh” value of the first is lower: 30% for the first, 47% for the second.

`O=C(NOCC1CC1)c1ccc(F)c(F)c1Nc1ccc(I)cc1Cl` and `Cc1ccc(NC(=O)c2ccnc(N3CCN(C)CC3)c2)cc1-c1ccc(C(=O)NCC2CC2)cc1` [GW775604] are the same in “%Inh” value: 0% for the first, 0% for the second.

First: N#Cc1ccc(-c2cc(-c3c[nH]nc3-c3ccccn3)ccn2)cc1 [GW693028]
Second: c1ccc(-c2cc(-c3c[nH]nc3-c3ccccn3)ccn2)cc1 [GW576604]
The “%Inh” value of the first is higher: 46% for the first, 22% for the second.

Compared with `Cc1c2ccc(N(C)c3ccnc(Nc4cccc(S(N)(=O)=O)c4)n3)cc2nn1Cc1ccccc1.Cl.Cl` [GW787226], `NS(=O)(=O)CCc1cccc(Nc2nccc(-c3c(-c4cccc(NC(=O)c5c(F)cccc5F)c4)nn4ccccc34)n2)c1` [GSK336735] is higher in “%Inh” value: 33% for the first, 76% for the second.

Compared with `CN1c2ccc(CNc3ccc(F)cc3)cc2-c2c(cnn2C)S1(=O)=O`, `CC(C)Oc1ccc2c(-c3ccnc(Nc4ccc(N5CCN(C)CC5)cc4)n3)cnn2n1` [GW696155] is higher in “%Inh” value: 0% for the first, 1% for the second.

Going from `CC(=O)Nc1ccc(COc2ccc(Nc3ccnc4cc(-c5ccccn5)ccc34)cc2)cc1.Cl` [GW440148] to `COc1ccc(COc2cc(-n3cnc4ccccc43)sc2C(N)=O)cc1` [GSK1024304], the “%Inh” value rises from 0% to 2%.

Going from `Cl.Nc1ncnc2occ(-c3ccc(NC(=O)Nc4cc(C(F)(F)F)ccc4F)cc3)c12` [SB-707548] to `Fc1ccc(-c2nn3c(OCC(F)(F)F)cccc3c2-c2ccncc2)cc1` [GW514784], the “%Inh” value falls from 92.9% to 0%.

`N#Cc1c(N2CCOCC2)sc(-c2ccn[nH]2)c1-c1ccc(Cl)cc1` and `O=c1cc(N2CCOCC2)nc2n(Cc3cccc(Cl)c3Cl)c(C3CC3)nn12` [GSK2358994] are the same in “%Inh” value: 0% for the first, 0% for the second.

Compared with `COc1cc2ncn(-c3cc(OCc4sccc4Cl)c(C(N)=O)s3)c2cc1OC` [GSK448459], `C[C@@H](Oc1cc(-n2cnc3ccc(NC(=O)NC(C)(C)C)cc32)sc1C(N)=O)c1ccccc1Cl` [GSK346294] is higher in “%Inh” value: 0% for the first, 2% for the second.

`O=C1Cc2cc(Nc3nc(NCc4cccc(S(=O)(=O)C(F)(F)F)c4)ncc3C(F)(F)F)ccc2N1` and `COc1ccc(S(=O)(=O)NC2CCN(c3cc(C)nc(Nc4cccc(C#N)c4)n3)CC2)cc1.O=C(O)C(F)(F)F` [GSK1653539] are the same in “%Inh” value: 0% for the first, 0% for the second.

Compared with `NCC(NC(=O)c1cc(-c2cn[nH]c2)c(-c2ccnc3[nH]ccc23)s1)c1ccccc1.O=C(O)C(F)(F)F.O=C(O)C(F)(F)F` (stereo not shown) [GSK1325775], `CCc1ccnc(/C=C/c2n[nH]c3cc(Sc4ccccc4C(=O)NC)ccc23)c1` is lower in “%Inh” value: 31% for the first, 0% for the second.

Compared with `O=c1cc(N2CCOCC2)nc2n(Cc3cccc4ccccc34)ccn12` [GSK2333389], `Nc1nc(-c2ccc3c(N)n[nH]c3c2)cc(N2CCCC2)n1` [GSK2227430] is lower in “%Inh” value: 15% for the first, 0% for the second.

`Nc1nccc(-c2c(-c3ccc(F)cc3)ncn2C2CCN(CC(F)(F)F)CC2)n1` [SB-236560] and `COc1ccc(CNC(=O)NC2CCN(c3ccnc(Nc4ccc(OC)cc4)n3)C2)cc1` (stereo not shown) [GSK1379727] are the same in “%Inh” value: 0% for the first, 0% for the second.

For `CN(C1=C(c2ccccc2)C(=O)NC1=O)c1ccccc1` [SB-334860], the “%Inh” value was 16%.
